# About 83,000 compounds went through this panel and 20% of them were active in at least one assay; those are over-represented in the sample as a whole.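 Single-concentration screen, 48 h exposure, 96-well plates. Endpoint: percent growth. Below 10 = active.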 Unmarked numbers belong to inactive results. The source made the active and inactive calls.
# System: SW-620 colon
# Assay: NCI-60 one-dose screen, 48 h (100 = growth as untreated, 0 = no growth, -100 = all killed)
# Settings: 10 µM unless noted
# Experimental: Growth inhibition of the SW-620 human tumor cell line is measured as a screen for anti-cancer activity. Cells are grown in 96 well plates and exposed to the test compound for 48 hours. Compounds are tested at a single concentration, which is 10^-5 M for most compounds. The reported endpoint is percent growth (GI% or GIPRCNT), where numbers from 0 - 100% represent growth inhibition, and numbers from -100% - 0 represent cell death. For example, a value of 40 represents 60% growth inhibition. A value of 0 means no net growth occurred over the course of the experiment. A value of -40 indicates 40% of cells at the beginning of the experiment died by the end of the experiment. A value of -100 means all cells are dead at the end of the experiment.
# NCI-60 Human Tumor Cell Lines Screen was performed using the standard one-dose NCI protocol, which is described in more detail at https://dtp.cancer.gov/discovery_development/nci-60/default.htm.
# Compounds with GIPRCNT values below 10 were considered active. Activity score was based on GIPRCNT using the following formula: […]
# Score is 0 for GIPRCNT values of 100 or above, 50 for GIPRCNT values of 0, and 100 for GIPRCNT values of -100.
row,SMILES,growth
1,CCc1c(C)c2cc3nc(NCc4ccccc4)oc3c(C)c2oc1=O,95.8%
2,c1ccc([Se]CCCN2CCN(CCC[Se]c3ccccc3)CC2)cc1,101%
3,CCC1S/C(=N\N=C(/C)c2ccco2)N(c2ccccc2)C1=O (stereo not given),119%
4,COc1ccccc1NC(=O)COc1ccc(/C=C2/Oc3cc4occc4c(OC)c3C2=O)cc1OC,111%
5,O=S1(=O)N(CCNc2nccc(-c3c(-c4cccc(O)c4)nc4sccn34)n2)CCN1Cc1ccccc1,74.4%
6,Nc1nc(=S)ss1,99.2%
7,Cc1cc(Nc2ccc(Cl)c(Cl)c2)nc(N)n1,97.7%
8,Cc1ccc(-c2cn3cc([N+](=O)[O-])ccc3n2)cc1,100%
9,COc1ccc(-c2nnc(SCC(=O)Nc3ccc(C(=O)/C=C/c4ccccc4)cc3)o2)cc1OC,103%
10,NC(N)=N/N=C/c1ccc([N+](=O)[O-])cc1,94.1%
11,CCNC(=O)Oc1ccc(/C(=C(/CC)Cc2ccccc2)c2ccc(OCCN3CCOCC3)cc2)cc1,59.3%
12,O=C(Nc1ccc(-n2cc(-c3ccncc3)c(-c3ccc(O)c(Cl)c3)n2)cc1)Nc1cccc(Cl)c1Cl,73.7%
13,COc1ccccc1C(OC(C)=O)OC(C)=O,108%
14,COc1ccc(-c2cc(-c3nnc(SC/C(=N\O)c4ccccc4)n3-c3ccccc3)c3ccccc3n2)cc1,102%
15,CSc1ccc(C(=O)C[n+]2cccc(C)c2)cc1,102%
16,COc1ccc(CNc2nc3ccccc3c3c(=O)c4ccccc4sc23)cc1OC,73.7%
17,CN[C@@H](CCCNC(N)=NC/C=C(/C)CCC=C(C)C)C(=O)N(C)[C@@H](CCCNC(N)=NCC=C(C)C)C(=O)N[C@H](C)[C@H](OS(=O)(=O)O)c1ccc(OS(=O)(=O)O)c(COS(=O)(=O)O)c1,108%
18,Cc1cc[n+](CCCC[n+]2ccc(C)cc2)cc1,103%
19,O=C(NCCNc1nccc(-c2c(-c3cccc(O)c3)nc3sccn23)n1)c1cccc(C(F)(F)F)c1,107%
20,O=C(Nc1ccc(-n2cc(-c3ccncc3)c(-c3ccc(O)c(Cl)c3)n2)cc1)c1ccc(Cl)c(Cl)c1,37.3%

row,SMILES,growth
1,Nc1nc(Cl)c2c(C(F)(F)F)cn(CC3CCNCC3)c2n1,22.4%
2,Cc1cc(NC(=O)c2cccc(C(F)(F)F)c2)ccc1-n1ccc2c(NC(=O)c3ccccc3)nccc21,110%
3,CC(C)(C)NC(C1=CC(C)(C)c2ccccc2C1=O)c1ccccc1 (stereo not given),-82.3% (active)
4,Nc1ncnc2c1ncn2C1OC(COC(c2ccccc2)(c2ccccc2)c2ccccc2)C(O)C1O (stereo not given),98%
5,O=[N+]([O-])c1ccc(NS(=O)(=O)c2ccccc2)c2ccccc12,49.6%
6,CC(C)CCC[C@@H](C)[C@H]1CC[C@H]2[C@@H]3CC=C4N(c5ccccc5)C(=O)CC[C@]4(C)[C@H]3CC[C@]12C,99.8%
7,CN1CCN(C(=O)/C=C/c2ccc([N+](=O)[O-])o2)CC1,82%
8,COC(=O)Nc1nc2ccc(Sc3ccccc3)cc2[nH]1,18.6%
9,CCN(CC)c1ccc(C2CC(c3cc(OC)c(OC)c(OC)c3)=NN2)cc1 (stereo not given),18.4%
10,CCCCn1c(-c2cccc(OC)c2)nc2cc(OC)c(OC)cc2c1=O,102%
11,C[C@H]1C=C(C[C@@H](O)CC#CC#CCCCCC[C@@H](O)[C@H]2CCC(=O)O2)C(=O)O1,103%
12,Nc1nc(Cl)cc(NCc2ccc(CNc3cc(Cl)nc(N)n3)cc2)n1,87.4%
13,Nc1nccc(=S)[nH]1,103%
14,N#Cc1c(N)nc(Cl)c(C#N)c1C(=O)c1ccccc1,43.3%
15,COc1ccc(/C(Cl)=N/N=C(\Cl)c2cc(OC)c(OC)c(OC)c2)cc1OC(C)=O,93.7%
16,CNCCCOc1c(Br)cc(CCNC(=O)/C(Cc2cc(Br)c(OC)c(Br)c2)=N/O)cc1Br,-47.1% (active)
17,COc1ccc(/C=C2/C(=O)Nc3cc(Cl)c(-c4csc(N)n4)cc32)cc1,31.2%
18,O=C1c2ccccc2OC=C(c2ccccc2)N1CCCCNc1ccc(F)cc1,103%
19,Cc1c(C(C)(C)C)cc(C(C)(C)C)c2c1CN(C)CO2,117%
20,CC12CCC3C(CCC4CC(O)CCC43C)C1C/C(=C/O)C(=O)O2 (stereo not given),102%

# Reference: PubChem BioAssay (NCI)
